# Measured values as given in PubChem BioAssay.
# Active and inactive are the calls of the source.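 The calls were made as follows: active = mean duplicate potentiation above the buffer control mean plus 5 SD of buffer wells; inactive = the rest.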
# Biological target: Potassium voltage-gated channel subfamily KQT member 2 (Rattus norvegicus) (UniProt O88943)
# Assay: KCNQ2 thallium flux enhancement – KCNQ2-CHO-K1 cells, selectivity assay for KCNQ1 potentiator project (AID 493009);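 also: assay conditions were tuned for KCNQ1 rather than KCNQ2 modulators; signal is max minus min fluorescence divided by baseline after thallium stimulus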
# Conditions: FluxOR thallium flux fluorescence, at 10 µM; hits give high values, scaled: buffer 0, activator control 100
# Chain of Potassium voltage-gated channel subfamily KQT member 2 (Rattus norvegicus) (O88943 whole entry, looked up): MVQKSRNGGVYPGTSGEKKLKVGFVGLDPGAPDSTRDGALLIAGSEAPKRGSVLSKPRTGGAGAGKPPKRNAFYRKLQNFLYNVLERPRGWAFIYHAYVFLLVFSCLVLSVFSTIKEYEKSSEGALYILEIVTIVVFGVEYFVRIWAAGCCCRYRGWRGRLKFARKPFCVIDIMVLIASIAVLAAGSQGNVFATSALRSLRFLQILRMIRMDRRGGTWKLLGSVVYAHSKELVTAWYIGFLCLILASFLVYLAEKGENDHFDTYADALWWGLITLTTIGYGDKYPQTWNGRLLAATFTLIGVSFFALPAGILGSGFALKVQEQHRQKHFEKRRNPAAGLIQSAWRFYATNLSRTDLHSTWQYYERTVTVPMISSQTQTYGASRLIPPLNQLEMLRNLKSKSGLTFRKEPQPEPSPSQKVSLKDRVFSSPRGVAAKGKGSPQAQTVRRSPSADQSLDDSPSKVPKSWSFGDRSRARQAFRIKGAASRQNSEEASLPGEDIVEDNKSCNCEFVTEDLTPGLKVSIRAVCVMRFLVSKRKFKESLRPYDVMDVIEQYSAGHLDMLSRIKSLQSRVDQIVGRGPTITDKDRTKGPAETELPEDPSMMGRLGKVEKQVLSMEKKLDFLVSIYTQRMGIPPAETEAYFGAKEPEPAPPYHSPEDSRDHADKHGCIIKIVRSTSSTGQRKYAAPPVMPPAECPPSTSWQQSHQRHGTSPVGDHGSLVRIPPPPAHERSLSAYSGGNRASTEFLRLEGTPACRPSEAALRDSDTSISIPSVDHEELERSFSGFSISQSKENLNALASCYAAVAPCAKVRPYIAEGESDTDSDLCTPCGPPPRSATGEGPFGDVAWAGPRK
Compound,outcome,potentiation
COc1ccccc1OCCc1nnc(N)s1,inactive,
O=C(Nc1cccc2cccnc12)c1ccc(Br)o1,inactive,
CC(=O)c1c(N2CCCC2)[nH]c(-c2ccccc2)nc1=S,inactive,
CCOc1ccc(NC(=O)CN(C)C(=O)c2c(-c3c(F)cccc3Cl)noc2C)cc1OCC,inactive,
C/C(=N/NC(=O)c1cc(C2CC2)[nH]n1)c1cccs1,inactive,
Cc1cccc(C)c1NC(=S)NC(=O)c1ccc(Br)o1,,412% (active)
O=C(CC(=O)c1ccccc1O)c1cccc(F)c1,,188% (active)
O=C(c1ccco1)N1CCN(S(=O)(=O)c2ccc(F)cc2)CC1,inactive,
Cc1ccnc(NS(=O)(=O)c2ccc(NC(=O)C34CC5CC(CC(C5)C3)C4)cc2)n1,inactive,
CCc1ccc2[nH]c(O)c(N=Nc3nc(-c4ccccc4)cs3)c2c1,,282% (active)
Cc1cccc(C(=O)Oc2csc(=S)n2C(=O)c2cccc(C)c2)c1,,158% (active)
CC1SCC(=NOCc2c(Cl)cccc2Cl)CS1 (centres undefined),inactive,
CCC1CCCCN1C(=S)NC(=O)c1cccs1 (centres undefined),,493% (active)
COc1ccc(/C=C2/S/C(=N/N=C3\CC4CCC3(C)C4(C)C)NC2=O)cc1 (centres undefined),,186% (active)
Cn1ncc2c(O/N=C(\N)c3ccc(C(F)(F)F)cc3)ncnc21,inactive,
CCOC(=O)c1c(NC(=S)NCC2CCCO2)sc(C)c1C (centres undefined),inactive,
O=C(NCc1ccccc1)c1onc(CSc2ccc(F)cc2)c1C(=O)NCCCN1CCOCC1,inactive,
CCCCC(Nc1ncnc2ccccc12)C(=O)O (centres undefined),inactive,
C=CCn1c(N)c(C(=O)Nc2ccc(C)cc2)sc1=S,inactive,
CC(Oc1ccc(Br)cc1)C(=O)N1CCC(C(N)=O)CC1 (centres undefined),inactive,

Compound,outcome,potentiation
CCSc1nnc(NS(=O)(=O)c2ccc(OC)cc2)s1,inactive,
COc1ccc(C(=O)N2CCC(n3nccc3NC(=O)C3CCOC3)CC2)cc1 (centres undefined),inactive,
CN(CC(=O)Nc1ccc(F)c(F)c1F)C(=O)CC1OC(=O)c2ccccc21 (centres undefined),inactive,
C=CCn1c(=S)[nH]c2scc(-c3ccc(C)o3)c2c1=O,,580% (active)
COCCCNc1nc2ccccc2nc1NS(=O)(=O)c1cccs1,inactive,
S=C1NC2(CCCCC2)Cc2ccccc21,inactive,
CS(=O)(=O)NN1C(=O)c2ccccc2NC1c1ccccc1F (centres undefined),inactive,
CC(=O)Nc1nc2c(F)cccc2s1,inactive,
CC(=O)c1c(C)[nH]c(C(=O)OCc2nc3ccsc3c(=O)[nH]2)c1C,inactive,
Fc1ccc(SCCc2ccncc2)cc1,inactive,
CCOc1ccc(C(C#N)N2CCOCC2)cc1OC (centres undefined),inactive,
CNCc1ccccc1Sc1cccc2ccccc12,inactive,
COc1ccc(S(=O)(=O)NCCCN2CCOCC2)cc1F,inactive,
CC1=NN(C(N)=S)C(=O)C1N=Nc1cccc(Cl)c1C (centres undefined),,1230% (active)
COc1ccc(NC(=O)CC2C(=O)N(c3ccc(Cl)cc3)C(=S)N2NC(=O)c2cccc(F)c2)cc1 (centres undefined),inactive,
CCCCn1c(=S)[nH]c2ccccc2c1=O,,187% (active)
FC(F)Sc1nc2ccccc2[nH]1,inactive,
Cc1nn2c(c1-c1ccccc1)NC1=C(C(=O)CCC1)C2c1ccccc1 (centres undefined),inactive,
COCCN1CCCC(CNCc2cn(C)nc2-c2ccc(Oc3ccccc3)cc2)C1 (centres undefined),inactive,
